Source: PubChem BioAssay
The list is not random: actives were taken first. Their share in the collection is about 8.6%.
Lassa entry: qHTS for Inhibitors of binding or entry into cells for Lassa Virus; Lassa virus pseudotyped entry inhibition, cell-based qHTS; Potency, µM (doses to about 49.2 µM), for the others: at the highest dose activity change, negative = inhibition, hits mostly inhibitors; 18,000 tested, 4.1% active; AID 720533, 2013
MARV entry inh: qHTS for Inhibitors of binding or entry into cells for Marburg Virus | Potency, µM (highest dose often 49.2 µM), inactives show at the top dose activity change, negative = inhibition, usual class: inhibitors | Marburg virus pseudotype entry/binding inhibition, cell-based | 18,000 tested, 6.5% active
An asterisk follows results filed as active; ? = inconclusive; . = no result given; ! = not active in a repeat; [ ] = another dose, or the depositor's remark. The call rests on the fitted dose curve; tested in HEK293 cells. On the % scale 0 is the no-effect control and ±100 the full control effect; potency means the concentration at half of the fitted maximal effect.

SMILES	Lassa entry	MARV entry inh
CC1(C)CN(C2CCCCC2)C(=O)[C@@H]1CC(=O)Nc1ccc(Br)cc1	-28%	9%
CCCCCC(=O)N1C[C@@H](n2cc(-c3ccc(F)cc3)nn2)[C@H](O)C[C@H]1c1ccc(OC)cc1	.	-35%
CCc1cc2c(nc1CC)CCN(CCC(C)=NOC[C@H]1O[C@H](c3ccccc3)C=C[C@H]1Oc1ccc(OC)cc1)C2	2%[8.59 µM]	-25%[8.59 µM]
C#CCNC(=O)[C@H]1C=C(OC)C(=O)C[C@H]2c3ccccc3C[C@]12C	1%[8.59 µM]	8%[8.59 µM]
COc1cccc(C(=O)NCc2nc(-c3cccc(NC(=O)c4ccoc4C)c3)oc2C)c1OC	18µM*	?
CN(C)CC/C=C1/c2ccccc2COc2ccc(CC(=O)O)cc21	-13%	22%
CC(CCN1CCCc2nc(C)c(C)cc21)=NOC[C@@H](O)COCc1ccco1	-17%[8.59 µM]	?
Nc1ccc(O)c([N+](=O)[O-])c1	-15%[107 µM]	-16%[107 µM]
COC(=O)c1c(C(=O)OC)c2c3ccccc3cc(-c3ccccc3)n2c1C(=O)OC	-15%[8.59 µM]	-23%[8.59 µM]
C[C@H]1CC[C@H]2C(=O)N[C@H](Cc3ccccc3)C(=O)N2[C@H]1c1ccccc1	9%[8.59 µM]	-17%[8.59 µM]
Cc1cnc(CNc2ncnc3ccc(-c4ccccc4CN(C)C)cc23)cn1	1%	-23%
CCCNC(=O)OC[C@H]1O[C@H](CCON=C(C)CCN2CCCc3nc(C)c(C)cc32)C=C[C@H]1Oc1ccc(OC)cc1	28%[8.59 µM]	?
COc1cc(N)c(Cl)cc1C(=O)CCC1CCN(CCNS(C)(=O)=O)CC1	?	32µM*!
COC(=O)C[C@H]1c2ccccc2[C@@H]2C(=C[C@@H](C)[C@H]3C(=O)N(O)C(=O)[C@H]32)N1C(=O)OC	4%[8.59 µM]	8%[8.59 µM]
C/C1=C2N=C(/C=C3N=C(/C(C)=C4\[N-]C(C(CC(N)=O)C4(C)CCC(=O)NCC(C)OP(=O)([O-])OC4C(CO)OC(n5cnc6cc(C)c(C)cc65)C4O)C4(C)N=C1C(CCC(N)=O)C4(C)CC(N)=O)C(CCC(N)=O)C\3(C)C)C(CCC(N)=O)C/2(C)CC(N)=O.[CH3-].[Co+3] (centres undefined)	2.5µM*	3.2µM*
Cc1ccc(O)cc1Nc1ccnc2cc(-c3ccccn3)ccc12	?	14µM*
O=C1[C@@H]2[C@H]3[C@H](O)[C@H](O)CC(=NOC[C@@H](O)COCc4ccco4)[C@@H]3CC[C@H]2C(=O)N1C[C@@H]1CCCO1	7%[8.59 µM]	?
CCCCCCCCCCCCOCCOCCOCCOCCO	-15%	-48%
COc1cccc2c1[C@@H]1CN(CCCCn3c(=O)[nH]c4c(sc5ncc(-c6ccccc6)nc54)c3=O)C[C@@H]1CO2	-4%	10µM*
COCCN1C(=O)NC(c2ccc(Br)cc2)C(C(C)=O)=C1C (centres undefined)	2%[8.59 µM]	63%[8.59 µM]
COC(=O)CC=C1c2ccccc2C[C@H](OC)[C@@H]1C	2%[8.59 µM]	-1%[8.59 µM]
CC1=C[C@H](O)CC(C)(C)[C@H]1/C=C/C(C)=C/C=C/C(C)=C/C=C/C=C(C)/C=C/C=C(C)/C=C/C1=C(C)C[C@@H](O)CC1(C)C	0%	18%
CC(CCN1CCCCc2nc(C)c(C)cc21)=NO[C@@H](C)c1cn([C@H](CO)Cc2ccccc2)nn1	0%[8.59 µM]	-12%[8.59 µM]
O=C1NCN(c2ccccc2)C12CCN(CCCC(c1ccc(F)cc1)c1ccc(F)cc1)CC2	?	1.4µM*
OC/C=C/c1ccccc1	-13%	8%
SMILES	Lassa entry	MARV entry inh
O=P12OCC=C[C@H](C[C@H](CC3C#C3)O1)O2	.	74%
CCCNC(=O)OC[C@H]1O[C@H](CCON=CC[C@@H]2C=C[C@H](OC(C)=O)[C@@H](COC(C)=O)O2)C=C[C@H]1Oc1ccc(OC)cc1	.	6%[8.59 µM]
COc1ccc(CCN(C)CCc2ccc(OC)c(OC)c2)cc1OC	-13%	-29%
COc1cc(OC)c(CN2CCOc3ccc(CN4CCC(O)CC4)cc3C2)c(OC)c1	?	14µM*
CC[C@@H](C)[C@@H](CO[C@@H](Cc1ccccc1)C(=O)N[C@@H](CCS(C)(=O)=O)C(=O)OC(C)C)NC[C@@H](N)CS	-19%	10µM*
COC(=O)C1=C(C(=O)OC)[C@@H]2N(Cc3ccccc3)c3ccccc3[C@@]23C[C@@H](C(=O)OC)N(C(=O)Nc2ccc(C(F)(F)F)cc2)C3=N1	-20%[8.59 µM]	38%[8.59 µM]
COc1ccc(Nc2ncc(-c3ccccc3)o2)cc1OC	.	-31%
NS(=O)(=O)c1ccc(N=Nc2c(O)[nH]c3ccc(C(=O)NCc4ccncc4)cc23)cc1	.	26%
COc1cccc(CO[C@H]2C=C[C@@H](c3ccccc3)O[C@H]2CBr)c1	24%[8.59 µM]	31%[8.59 µM]
COC(=O)[C@@H]1[C@H](CCc2ccccc2)NC(=O)N(Cc2ccccc2)[C@H]1C	.	-24%[8.59 µM]
Oc1ccc2c(c1)[C@@]13CCCCC1[C@@H](C2)N(CC1CCC1)CC3 (some centres undefined)	?	10µM*
Nc1ncnc2nc[nH]c12	7%	17%
CC(C)C[C@H]1COc2c(Cl)cccc2S(=O)(=O)N1Cc1ccc(F)cc1	13%	3%
CN1CCOC(c2ccccc2)c2ccccc2C1 (centres undefined)	?	11µM*!
Clc1ccc(COC(Cn2ccnc2)c2ccc(Cl)cc2Cl)cc1 (centres undefined)	35µM*!	?
CCN1C(=S)NC(c2cccs2)C(C(=O)OC)=C1C (centres undefined)	-24%[8.59 µM]	38%[8.59 µM]
C=C1CC[C@H](O)CC1=C/C=C1\CCC[C@]2(C)[C@@H]([C@H](C)CC[C@@H](O)C(C)(C)O)CC[C@@H]12	16µM*	2%
O=C(O)c1cccnc1Nc1cccc(C(F)(F)F)c1	21%	28%
Cc1cc(C)c2c(CN(C)Cc3ccccc3)cc(=O)oc2c1	?	2.2µM*
CN1CCN(C2=Nc3cc(F)ccc3Cc3ccccc32)CC1	-10%	?
C=C[C@]1(C)C[C@@H](OC(=O)CSC(C)(C)CNC(=O)[C@H](N)C(C)C)[C@]2(C)[C@H](C)CC[C@]3(CCC(=O)[C@H]32)[C@@H](C)[C@@H]1O	0%	13µM*
COc1ccc(N2C[C@H](Cc3ccccc3)[C@@H](CC(=O)Nc3ccccc3)C2=O)cc1	.	-27%
c1nc(NC2CCNCC2)c2cc(-c3ccc4c(c3)OCO4)ccc2n1	-5%	?
N[C@H](Cc1ccc(O)cc1)C(=O)O	6%	9%
NCCNS(=O)(=O)c1ccc(Cl)c2ccncc12	19%	-5%
SMILES	Lassa entry	MARV entry inh
COC(=O)CC=C1c2ccccc2[C@@H](NC(=O)OC)[C@@H]1C	-21%[8.59 µM]	20%[8.59 µM]
O=C(CCCN1CCC(n2c(=O)[nH]c3ccccc32)CC1)c1ccc(F)cc1	-18%[17.8 µM]	9%[17.8 µM]
O=C(/C=C/c1ccc(O)c(O)c1)OC(Cc1ccc(O)c(O)c1)C(=O)O (centres undefined)	-5%	8.9µM*
COc1ccc([C@]23Cc4cc(OC)c(OC)cc4[C@H](O2)C2=C(CC4(CCCCC4)OC2=O)O3)cc1	-3%[8.59 µM]	2%[8.59 µM]
Cc1cc2c(c(=O)o1)[C@H]1O[C@](c3ccsc3)(Cc3cc(C#N)ccc31)O2	-9%[8.59 µM]	?
CC=Cc1cc2ccccc2c2c(C(=O)OC)c(C(=O)OC)c(C(=O)OC)n12	-2%[8.59 µM]	?
COc1ccc(COC(=O)NN=C2C[C@@H](O)[C@@H](O)[C@@H]3[C@H]4C(=O)N(Cc5ccc6c(c5)OCO6)C(=O)[C@@H]4CC[C@H]23)cc1	.	4%[8.59 µM]
